SMILES strings stand for the structures. The campaign covered roughly 370,000 compounds. About 3,800 (1%) were called active. Many of the other results were omitted from the sample, so actives are more common in it than they were. Values without a mark were called inactive. No stated cut-off is given here; in the data, active means activation above about 7.8%; inactive means the rest.

This test in a line: SMARCA2 (BRM) function activators, primary screen, cell-based, luminescence, high throughput (AID 652017).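 Further: 0% = vehicle wells and 100% = reference activator wells.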 As to conditions: MG213 cells, MMTV-luciferase reporter, dexamethasone, overnight; at 9.1 µM; stronger effect = higher value. For orientation: A reporter such as luciferase makes a cellular process visible.
For `C=C1C(=O)[C@]23C[C@H]1CCC2[C@@]1(C)C(C[C@@H]3O)[C@](C)(C(=O)O)CC[C@@H]1O` (stereo partly specified), the activation is 28.1% (active).

Turning to `CCOC(=O)C1C(c2ccc(O)cc2)NC(=O)NC1(O)C(F)(F)F` (stereo unspecified), the activation is -2.11%.

For the compound `O=C(c1cccs1)C1C(c2ccc(Br)cc2)NC(=S)NC1(O)C(F)(F)F` (stereo unspecified), the activation is 9.18% (active).

As to `COc1ccc(N=C(C)c2sc3ccccc3c2O)cc1`, the activation is 11.4% (active).

With `Cc1cccc(C(=O)Nc2ccc(C(=O)/C=C/c3cccs3)cc2)c1`, the activation is 7.01%.

Take `CC(OC(=O)CNC(=O)c1ccco1)C(=O)Nc1ccc(Cl)cn1` (stereo unspecified): the activation is -2.28%.

With `Cc1cc(C)n2c(Nc3c(C)cccc3C)c(CCc3ccccc3)nc2n1`, the activation is 0.46%.

On to `Cc1ccnc(Nc2nc3ccccc3s2)n1`, for which the activation was 10.6% (active).

On to `COc1ccc(C#CCNCc2ccc(OC)cc2OC)cc1`, for which the activation is -1.96%.

On to `COc1cccc(CNC(=O)CNS(=O)(=O)c2ccc3nc(C)sc3c2)c1OC`, for which the activation is -2.54%.

Regarding `Cn1c(-c2ccc(F)cc2)cc2onc(-c3ccccc3Cl)c2c1=O`, the activation is 9.9% (active).

Consider `COc1cccc(N2CCN(CC(=O)N(C)Cc3ccc(F)cc3)CC2)c1`, for which the activation is -2.95%.

Consider `COc1ccc(S(=O)(=O)NC(C)C(=O)NCc2ccncc2)cc1Cl` (stereo unspecified), for which the activation was -1.23%.

In the case of `O=C(c1cc(-c2ccc(O)cc2)on1)N1CCOCC1`, the activation is 10.1% (active).

On to `O=C(O)c1cccc(N=NN2CCCCCC2)c1`, for which the activation is 17.7% (active).

Turning to `COC(=O)/C=C/C(=O)NCc1ccco1`, the activation is 1.96%.

For the compound `CCOC(=O)c1cnc2sccn2c1=O`, the activation is -1.74%.

Take `CC(=O)c1cccc(-c2cnc3c(NC=O)cc(-c4ccc(N5CCN(C)CC5)cc4)cn23)c1`: the activation is 16.7% (active).

As for `C=CS(=O)(=O)N(Cc1nnn(Cc2ccccc2)c1Br)[C@H](C(=O)OC)C(C)C`, the activation is 3.93%.

As to `CCN(CC)CCNC(=O)c1ccc(NC(=O)c2c(F)cccc2Cl)cc1`, the activation is -0.88%.

`O=C(C1CCCO1)N(Cc1ccccc1)c1ccccc1` (stereo unspecified): the activation is -1.33%.

For `CSc1nnc(SCc2nc3sc(C(=O)O)c(C)c3c(=O)[nH]2)s1`, the activation is -1.68%.

`O=C(NCCc1c[nH]c2ccccc12)OCc1cn(-c2c(F)cccc2F)nn1`: the activation was -1.59%.

Regarding `O=[N+]([O-])c1ccc(CN2CC(N3CC=CC3)CS2(=O)=O)cc1` (stereo unspecified), the activation is -2.21%.

Consider `CCc1cc2c(=O)c(-c3ccon3)c(N)oc2cc1OC`, for which the activation is 8.66% (active).

As for `COc1ccc(-n2c(SCC(=O)NC3CCCC3)nnc2-c2ccncc2)cc1`, the activation was -4.56%.

In the case of `COc1ccc(-n2c(SCC(=O)Nc3ccc4cn[nH]c4c3)nnc2-c2cccnc2)cc1`, the activation was 6.71%.

Turning to `CCCCNC(=O)C1CCC(CNS(=O)(=O)c2ccc(NC(C)=O)cc2)CC1` (stereo unspecified), the activation is 12.9% (active).

For the compound `CN(C)CC(=O)N[C@@H]1C[C@@H]2O[C@H](CO)CC[C@@H]2O[C@@H]1CCc1ccc(C#Cc2ccccc2)cc1`, the activation is 0.56%.

`O=C(Nc1ccc2sc3ccccc3c(=O)c2c1)c1ccccc1Cl`: the activation is 5.49%.

For `O=C(CCCCCCCC(=O)N1CCCCC1)N1CCCCC1`, the activation is -4.31%.

Consider `CC(C)C(=O)NC(NC(=S)NC1CCS(=O)(=O)C1)C(Cl)(Cl)Cl` (stereo unspecified), for which the activation was 1.31%.

Turning to `C=CCN1C(=O)[C@H](CC(=O)N2CCN(C(=O)OCC)CC2)[C@@]2(C(=O)OCC)CCCC=C12`, the activation is -0.21%.

On to `CCC(NC(=O)C1C2C=CC3(CN(Cc4ccccc4)C(=O)C13)O2)c1ccccc1` (stereo unspecified), for which the activation was -1.92%.

`O=C(O)c1ccc(NC(=O)c2ccc(COc3ccc(Cl)cc3)o2)cc1`: the activation was -1.89%.

As for `Cc1ccc(C(=O)Nc2nc(N)n(-c3ccccc3)n2)cc1`, the activation is -1.21%.

`C=C(C)C1CC23C(=O)C4(C(=O)c5ccccc5)C[C@@]5(C)CCC(CC2C1(C)C)(C4=O)C35OC` (stereo partly specified): the activation is -5.25%.

Regarding `O=C(CSc1nnc(COc2ccccc2)n1-c1ccc(Cl)cc1)Nc1ccc2c(c1)OCO2`, the activation is -6.63%.

For `COc1ccccc1Nc1nnc(SC(C)C(=O)NC2CC2)s1` (stereo unspecified), the activation is -2.93%.

Turning to `CCN(CC)CCNC(=O)c1sc2ncn(CC(=O)Nc3ccc(C)c(Cl)c3)c(=O)c2c1C`, the activation is 7.84% (active).

Consider `CN(C)Cc1cn(-c2ccc(-c3noc4c3C(=O)N(CC(=O)N3CCOCC3)CC4)cc2)nn1`, for which the activation is -2.05%.

Turning to `O=C(NCCCN1CCCCCC1)c1ccc(N2CCCC2=O)cc1`, the activation is 1.14%.

On to `COc1ccc(N2CC(C(=O)N[C@@H](C)C(=O)N3CCCCC3)CC2=O)cc1` (stereo partly specified), for which the activation was 1.33%.

With `CCOC(=O)c1csc(NC(=O)C2CCCN(S(=O)(=O)c3ccc(Cl)s3)C2)n1` (stereo unspecified), the activation is -3.75%.

Consider `C#CCNC(=O)C[C@H]1C[C@@]2(C(=O)OC)C(=C[C@H](C(C)C)O[C@@H]2C2CC2)N(Cc2ccco2)C1=O`, for which the activation is -5.88%.

In the case of `O=C(CSc1nc2ccccc2s1)NN=Cc1ccc(O)cc1O`, the activation was -6.37%.

With `O=C(CSc1nc2ccccc2o1)N1CCN(c2ccc(Cl)cc2)CC1`, the activation is -2.94%.

With `Cc1cccc(C)c1NC(=O)c1ccc(CN2CCc3ccccc3C2)cc1`, the activation was -1.14%.

On to `COC(=O)[C@]12C[C@H](CC(=O)NCCCN3CCCC3=O)C(=O)N(CCc3ccc(OC)c(OC)c3)C1=C[C@H](COCc1ccccc1)O[C@@H]2C`, for which the activation was -2.89%.

As for `Cc1ccc(S(=O)(=O)c2c[nH]c3ccc(C)cc3c2=O)cc1`, the activation was -1.93%.

In the case of `COC(=O)[C@H](C(C)C)N(CCc1cn(Cc2ccccc2)nn1)S(=O)(=O)c1ccc(F)cc1Br`, the activation was -6.28%.

Regarding `O=C(Nc1cc(=O)[nH]c2ncnn12)c1ccccc1Cl`, the activation was 8.25% (active).

`Cc1nc(-c2nnc(SCC(=O)Nc3cc(C(F)(F)F)cc(C(F)(F)F)c3)n2C)cs1`: the activation was 8.28% (active).

For `Cc1ccc(NC(=O)Nc2cc(C)nn2-c2ccccc2)cc1`, the activation was -3.87%.

For the compound `O=C(NC1CCC1)c1ccc(C#CC2CC2)cn1`, the activation was 1.34%.

Take `Cc1ccsc1C(=O)N/N=C/c1ccc([N+](=O)[O-])cc1`: the activation is 11.6% (active).

Turning to `O=C(NCc1ccncc1)C(=O)NCc1ccco1`, the activation was -0.15%.

`C[C@H](C(=O)N(C)c1ccccc1)[C@@H](O)c1ccc(Cl)cc1`: the activation is -0.55%.

For `Cn1c(=O)c(C(=O)Nc2ncccn2)c(O)c2ccccc21`, the activation was 2.91%.

As for `Cc1ccc(-n2c(SCC(=O)N3CCC(C(=O)O)CC3)nc3ccccc3c2=O)cc1C`, the activation is 9% (active).

For `COC(=O)c1ccc(/C=C2/C(=O)Oc3ccccc32)cc1`, the activation was 10.5% (active).

With `CCCCCCN1CCS(=O)(=O)N(Cc2ccc(C(F)(F)F)cc2)C(C(=O)OC)C1` (stereo unspecified), the activation was -1.27%.

`Cc1cc(Br)cn2c(Cc3ccccc3C(F)(F)F)c(-c3ccc(C#N)cc3)nc12`: the activation is -1.52%.

For the compound `CCOC(=O)N1CCN(C(=O)C[C@H]2C[C@@]3(C(=O)OC)C(=C[C@H](C(C)(C)C)O[C@@H]3C)N(Cc3ccc(Cl)cc3Cl)C2=O)CC1`, the activation is -4.25%.

Take `CC1=NNC(=O)C1CC(=O)N/N=C/c1ccncc1` (stereo unspecified): the activation was -3.81%.

With `COc1ccccc1C1=Nc2cccc3cccc(c23)N1`, the activation was 8.11% (active).

For the compound `CC1(C(=O)NCc2ccccc2)CSCC(=O)N1CCCN1CCOCC1` (stereo unspecified), the activation was -6.77%.

As for `CC1CCN(C(=O)c2ccc3c(=O)n4c(nc3c2)CCCCC4)CC1`, the activation is -1.07%.

On to `Cc1ccn(CCC(=O)N2c3ccccc3CC2C)n1` (stereo unspecified), for which the activation is -2.39%.

On to `O=S(=O)(Cc1nnnn1-c1ccccc1)c1ccccc1`, for which the activation is 3.47%.

Take `CN(C)/C=C/C(=O)c1cnc2sccn2c1=O`: the activation was -3.44%.

Consider `O=C(C=CC(=O)Nc1ccc(F)cc1F)Nc1ccc(F)cc1F`, for which the activation was 0.37%.

Take `CN(C)c1ccc(NC(=O)NC2CCCCN(Cc3ccc(Cl)cc3)C2=O)cc1` (stereo unspecified): the activation was -1.53%.

In the case of `O=C(NCCCc1ccccc1)C(=O)c1c[nH]c2ccccc12`, the activation was 7.21%.

In the case of `CN(C)c1nc(NN)nc(Nc2ccc(F)cc2)n1`, the activation is -0.18%.

Consider `COc1ccc(OC)c2c(N)c(C#N)c(C(F)(F)C(F)(F)F)nc12`, for which the activation was 1.9%.

As for `FC(F)(F)c1cccc(Cn2ccc3ccc(-c4ccc5ccn(Cc6ccccc6)c5c4)cc32)c1`, the activation is -1.65%.

`O=C(NCc1ccco1)C1CCCN(S(=O)(=O)c2ccc(Cl)s2)C1` (stereo unspecified): the activation is -1.17%.

Consider `CCOC(=O)Nc1ccc(NC(=O)OCC)cc1`, for which the activation was 11.1% (active).

Regarding `CC1CCC(NS(=O)(=O)c2ccc3c(c2)CC(=O)N3)CC1` (stereo unspecified), the activation was -2.52%.

Consider `O=C(Nc1ccc2nc3n(c(=O)c2c1)CCCC3)c1ccc(Cl)nc1`, for which the activation was -1.5%.

`COCCNC(=O)c1ccccc1-c1nc(-c2ccccc2Cl)no1`: the activation is 3.36%.

With `NS(=O)(=O)c1ccccc1NC(=O)c1c(O)c2ccccc2[nH]c1=O`, the activation is 9.94% (active).

As for `COCC(=O)Nc1c(I)c(C(=O)NCC(O)CO)c(I)c(C(=O)N(C)CC(O)CO)c1I` (stereo unspecified), the activation is -1.43%.

Consider `O=C(NCc1ccccc1)c1onc(CSc2nc3ccccc3[nH]2)c1C(=O)NCc1ccccc1`, for which the activation is -0.17%.

`CCCCN1CCN(C(=O)c2ccc3c(c2)NC(=O)C(C)(C)O3)CC1`: the activation was 2.59%.

Consider `CC[C@H](NC(=O)[C@H](Cc1ccccc1)NC(=O)[C@H]1O[C@@H](n2cnc3c(=O)[nH]c(N)nc32)[C@H](O)[C@@H]1O)c1ccccc1`, for which the activation is -4.41%.

On to `O=C(NCc1cccs1)C1CCCN(S(=O)(=O)c2ccc([N+](=O)[O-])cc2)C1` (stereo unspecified), for which the activation is 0.22%.

As to `CC1(C)O[C@@H]2CC3C4C[C@H](F)C5=CC(=O)C=CC5(C)C4C(O)CC3(C)[C@]2(C(=O)CO)O1` (stereo partly specified), the activation is -1.35%.

As for `COc1ccc(C(=O)OCCN2CCN(C3CN(Cc4cn(Cc5ccccc5F)nn4)S(=O)(=O)C3)CC2)cc1OC` (stereo unspecified), the activation is -1.26%.

As for `COC(=O)[C@]12C[C@H](CC(=O)NCc3cccs3)C(=O)N(CCc3ccc(OC)c(OC)c3)C1=C[C@H](C(C)C)O[C@@H]2C1CC1`, the activation was -3.39%.

These data come from PubChem BioAssay AID652017 (The Scripps Research Institute Molecular Screening Center, 2013).
